The panel holds about 83,000 compounds, 20% with a hit somewhere; the sample as a whole holds those more often.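 Assay: single dose, 48 h. Readout: percent growth (0 = no net growth; negative = cell death). Active: <10.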 Active and inactive are the calls of the source.
Legend:
Assay in all cases: NCI-60 one-dose screen, 48 h (100 = growth as untreated, 0 = no growth, -100 = all killed)
Conditions in all cases: 10 µM unless noted
SR leukemia = tested on: SR leukemia
RPMI-8226 leukemia = tested on: RPMI-8226 leukemia
OVCAR-8 ovarian = tested on: OVCAR-8 ovarian
OVCAR-5 ovarian = tested on: OVCAR-5 ovarian
OVCAR-4 ovarian = tested on: OVCAR-4 ovarian
SK-OV-3 ovarian = tested on: SK-OV-3 ovarian
OVCAR-3 ovarian = tested on: OVCAR-3 ovarian
HS 578T breast = tested on: HS 578T breast
NCI/ADR-RES ovarian = tested on: NCI/ADR-RES ovarian
IGROV1 ovarian = tested on: IGROV1 ovarian

Measured: growth

C/C(=C(/c1ccccc1)c1ccc(N2C(=O)c3cccc4c(NCc5ccccc5)ccc(c34)C2=O)cc1)c1ccccc1
inactive: SR leukemia 83.6% | RPMI-8226 leukemia 102% | OVCAR-8 ovarian 95% | OVCAR-5 ovarian 102% | OVCAR-4 ovarian 101% | SK-OV-3 ovarian 111% | OVCAR-3 ovarian 110% | HS 578T breast 96% | NCI/ADR-RES ovarian 97.9%

c1cc(N2CCCC2)c2nc(-c3[nH]ncc3Nc3ncnc4[nH]ccc34)[nH]c2c1
active: SR leukemia 5.49% | RPMI-8226 leukemia -7.49% | OVCAR-8 ovarian 1.75% | OVCAR-5 ovarian -9.59% | OVCAR-4 ovarian -13.6% | IGROV1 ovarian -17.9% | OVCAR-3 ovarian -14% | HS 578T breast -4.25% | NCI/ADR-RES ovarian -21.1%

NC(N)=N/N=C/c1ccc(-c2ccc(-c3ccc(Cl)cn3)s2)cc1
inactive: SR leukemia 11.6% | RPMI-8226 leukemia 38.4% | OVCAR-8 ovarian 99.3% | OVCAR-5 ovarian 107% | OVCAR-4 ovarian 99.3% | IGROV1 ovarian 91.1% | OVCAR-3 ovarian 85.9% | HS 578T breast 92.3% | NCI/ADR-RES ovarian 50.8%

COc1cccc(-c2nn(-c3ccccc3)cc2-c2ccnc(NCCNS(=O)(=O)c3ccccc3)c2)c1
inactive: SR leukemia 12.7% | RPMI-8226 leukemia 19.1% | OVCAR-8 ovarian 27.7% | OVCAR-5 ovarian 72.3% | OVCAR-4 ovarian 39.3% | OVCAR-3 ovarian 42.6% | HS 578T breast 46.7% | NCI/ADR-RES ovarian 23.3%

C=C(C)[C@@H]1CC[C@]2(C(=O)N3CCN(C)CC3)CC[C@]3(C)[C@H](CC[C@@H]4[C@@]5(C)C/C(=C/c6ccc(C(F)(F)F)cc6)C(=O)C(C)(C)[C@@H]5CC[C@]43C)[C@@H]12
inactive: SR leukemia 76.9% | RPMI-8226 leukemia 86.1% | OVCAR-8 ovarian 97.4% | OVCAR-5 ovarian 94.9% | OVCAR-4 ovarian 103% | IGROV1 ovarian 102% | OVCAR-3 ovarian 103% | HS 578T breast 99.4% | NCI/ADR-RES ovarian 96.8%

C#CCn1c(C)cc(C)c(C#N)c1=O
inactive: SR leukemia 101% | RPMI-8226 leukemia 103% | OVCAR-8 ovarian 103% | OVCAR-5 ovarian 99.9% | OVCAR-4 ovarian 105% | SK-OV-3 ovarian 118% | OVCAR-3 ovarian 112% | HS 578T breast 103% | NCI/ADR-RES ovarian 106%

COC(=O)[C@]12CC[C@@H](C)[C@H](C)[C@@H]1C1=CC[C@@H]3[C@@]4(C)C[C@@H](OC(C)=O)[C@H](O)[C@@](C)(COC(C)=O)[C@@H]4[C@H](O)C[C@@]3(C)[C@]1(C)CC2
active: SR leukemia -17.7% | RPMI-8226 leukemia -23.7% | OVCAR-8 ovarian -53.7% | OVCAR-5 ovarian -75.8% | OVCAR-4 ovarian -70.3% | IGROV1 ovarian -61.3% | OVCAR-3 ovarian -79.4% | HS 578T breast -28.4% | NCI/ADR-RES ovarian -63.7%

N=C(N)c1ccc(-c2ccc(-c3cc(F)cc(F)c3)o2)nc1
inactive: RPMI-8226 leukemia 60.5% | OVCAR-8 ovarian 97.5% | OVCAR-5 ovarian 88.9% | OVCAR-4 ovarian 96.2% | OVCAR-3 ovarian 95.6% | HS 578T breast 87.8% | NCI/ADR-RES ovarian 94.6%
active: SR leukemia 7.21%

Oc1cc(/C=C/c2nc(N3CCOCC3)c3cc(Cl)c(Cl)cc3n2)cc(O)c1O
inactive: SR leukemia 87.8% | RPMI-8226 leukemia 103% | OVCAR-8 ovarian 107% | OVCAR-5 ovarian 102% | OVCAR-4 ovarian 110% | IGROV1 ovarian 108% | HS 578T breast 118% | NCI/ADR-RES ovarian 100%

Cc1cccc2c1NC(=O)[C@@]21[C@H](C(=O)c2ccccc2)[C@]2(C(=O)Nc3ccccc32)[C@H]2CCCN21
active: SR leukemia -6.48% [100 µM] | OVCAR-8 ovarian -17.2% [100 µM] | OVCAR-4 ovarian -20.3% [100 µM] | OVCAR-3 ovarian 2.54% [100 µM]
inactive: RPMI-8226 leukemia 30.9% [100 µM] | OVCAR-5 ovarian 101% [100 µM] | IGROV1 ovarian 43% [100 µM] | HS 578T breast 16% [100 µM] | NCI/ADR-RES ovarian 109% [100 µM]

O=C1OC(c2ccc(Cl)c(Cl)c2)=C/C1=C/c1cccc([N+](=O)[O-])c1
inactive: SR leukemia 117% | RPMI-8226 leukemia 99% | OVCAR-8 ovarian 99.4% | OVCAR-5 ovarian 96.1% | OVCAR-4 ovarian 116% | IGROV1 ovarian 81.8% | OVCAR-3 ovarian 111% | HS 578T breast 97.7% | NCI/ADR-RES ovarian 104%

Cc1ccsc1-c1ccc2c(c1)COC2(CCCN(C)C)c1ccc(F)cc1 (stereo unspecified)
inactive: RPMI-8226 leukemia 19% | OVCAR-8 ovarian 71.9% | OVCAR-5 ovarian 72.1% | OVCAR-4 ovarian 54.4% | IGROV1 ovarian 26.6% | OVCAR-3 ovarian 67.2% | HS 578T breast 49% | NCI/ADR-RES ovarian 72.4%
active: SR leukemia -4.74%

COc1ccc(-c2nc3c(c(C)nn3-c3ccc(F)cc3)c(=O)[nH]2)cc1
active: OVCAR-4 ovarian -39.3%
inactive: SR leukemia 15.9% | RPMI-8226 leukemia 89.8% | OVCAR-8 ovarian 60.7% | OVCAR-5 ovarian 85.9% | IGROV1 ovarian 53.8% | OVCAR-3 ovarian 55% | HS 578T breast 63.4% | NCI/ADR-RES ovarian 63.9%

CC1(C)C=CC[C@]2(C)[C@H]3CC[C@@H]4[C@H]5[C@H](C(=O)/C=C/c6cccnc6)CC[C@]5(CO)CC[C@@]4(C)[C@]3(C)CC[C@@H]12
active: SR leukemia -26.9% | RPMI-8226 leukemia -18.5% | OVCAR-8 ovarian -11.7% | OVCAR-5 ovarian -74.3% | OVCAR-4 ovarian -14.5% | IGROV1 ovarian -54.5% | OVCAR-3 ovarian -94.6% | HS 578T breast -42.9% | NCI/ADR-RES ovarian -32.2%

CC(=O)c1c(C)[nH]c(-c2nc3ccc(N4CCN(C)CC4)cc3[nH]2)c1-c1ccc2c(c1)OCCO2
inactive: SR leukemia 46.2% | OVCAR-8 ovarian 48.2% | OVCAR-5 ovarian 46.4% | OVCAR-4 ovarian 43% | IGROV1 ovarian 23% | OVCAR-3 ovarian 46% | HS 578T breast 30.1% | NCI/ADR-RES ovarian 53%
active: RPMI-8226 leukemia 7.78%

C#CCn1c2c(c3ccccc31)C[C@]1(C)[C@H]3CC[C@@H]4[C@@H]5C(=CCC[C@H]5C(=C)C)CC[C@@]4(C)[C@]3(C)CC[C@H]1C2(C)C
inactive: SR leukemia 82.7% | RPMI-8226 leukemia 106% | OVCAR-8 ovarian 105% | OVCAR-5 ovarian 101% | OVCAR-4 ovarian 100% | IGROV1 ovarian 98.4% | OVCAR-3 ovarian 108% | HS 578T breast 93.8% | NCI/ADR-RES ovarian 106%

CNC(=O)c1cc(Oc2ccc3nc(NC(=O)Nc4ccc(Cl)cc4)sc3c2)ccn1
inactive: SR leukemia 42.7% | RPMI-8226 leukemia 81.7% | OVCAR-8 ovarian 57.2% | OVCAR-5 ovarian 92.3% | OVCAR-4 ovarian 13% | SK-OV-3 ovarian 82% | OVCAR-3 ovarian 48.8% | HS 578T breast 30.1% | NCI/ADR-RES ovarian 83.6%

COc1ccc(/C=C/C(=O)NCC(C)O)cc1 (stereo unspecified)
inactive: SR leukemia 105% | RPMI-8226 leukemia 105% | OVCAR-8 ovarian 97.9% | OVCAR-5 ovarian 89.2% | OVCAR-4 ovarian 104% | IGROV1 ovarian 93.2% | OVCAR-3 ovarian 103% | HS 578T breast 94.4%

C=C(C)[C@@H]1CC[C@]2(C(=O)N3CCCNCC3)CC[C@]3(C)[C@H](CC[C@@H]4[C@@]5(C)CCC(=O)C(C)(C)[C@@H]5CC[C@]43C)[C@@H]12
inactive: RPMI-8226 leukemia 92% | OVCAR-8 ovarian 95.6% | OVCAR-5 ovarian 106% | OVCAR-4 ovarian 92.3% | IGROV1 ovarian 93.6% | OVCAR-3 ovarian 98.8% | HS 578T breast 94.2% | NCI/ADR-RES ovarian 91.8%
active: SR leukemia 8.04%

Oc1ccc(CCC2CCCC(CCc3ccc(OCCF)cc3)N2)cc1 (stereo unspecified)
inactive: SR leukemia 67.2% | RPMI-8226 leukemia 90.8% | OVCAR-8 ovarian 93.3% | OVCAR-5 ovarian 89.4% | OVCAR-4 ovarian 82.9% | IGROV1 ovarian 96.2% | OVCAR-3 ovarian 107% | HS 578T breast 97.5% | NCI/ADR-RES ovarian 87.6%

Nc1c(C(=O)Nc2c(Cl)cccc2Cl)sc2nc3c(cc12)C(=O)CCC3
inactive: SR leukemia 36.4% | RPMI-8226 leukemia 65.5% | OVCAR-8 ovarian 62.7% | OVCAR-5 ovarian 86.5% | OVCAR-4 ovarian 65.6% | IGROV1 ovarian 71.9% | OVCAR-3 ovarian 11.2% | HS 578T breast 13.4% | NCI/ADR-RES ovarian 17.1%

COc1ccc(/C=C/C(=O)NCCO)cc1
inactive: SR leukemia 91.9% | RPMI-8226 leukemia 105% | OVCAR-8 ovarian 96.4% | OVCAR-5 ovarian 88.2% | OVCAR-4 ovarian 103% | IGROV1 ovarian 98.3% | OVCAR-3 ovarian 101% | HS 578T breast 92.4% | NCI/ADR-RES ovarian 104%

Cc1ccc(Sc2sc(-c3ccccc3)nc2[P+](c2ccccc2)(c2ccccc2)c2ccccc2)cc1
active: SR leukemia -10.1% | RPMI-8226 leukemia -39.2% | OVCAR-8 ovarian 7.53% | OVCAR-4 ovarian 2.09% | IGROV1 ovarian -0.559% | OVCAR-3 ovarian -9.1% | HS 578T breast -1.87%
inactive: OVCAR-5 ovarian 25.4%

Cc1nc([P+](c2ccccc2)(c2ccccc2)c2ccccc2)c(Sc2sc(-c3ccccc3)nc2[P+](c2ccccc2)(c2ccccc2)c2ccccc2)o1
active: RPMI-8226 leukemia -7.25% | OVCAR-8 ovarian 8.83% | OVCAR-4 ovarian -1.77% | OVCAR-3 ovarian -1.45%
inactive: SR leukemia 18.6% | OVCAR-5 ovarian 41.3% | IGROV1 ovarian 10.3% | HS 578T breast 14% | NCI/ADR-RES ovarian 75%

CCNCCCn1c2c(c3ccc([N+](=O)[O-])cc3c1=O)C(=O)c1cc(OC)cnc1-2
active: SR leukemia 0% | RPMI-8226 leukemia -22% | OVCAR-8 ovarian -37% | IGROV1 ovarian -24.1% | OVCAR-3 ovarian -33.1% | HS 578T breast 8.88% | NCI/ADR-RES ovarian -40.2%
inactive: OVCAR-5 ovarian 12.3% | OVCAR-4 ovarian 10.4%

COc1ccc(-c2cc(-c3c(C)oc4cc5occc5c(OC)c4c3=O)nc(N)c2C#N)cc1OC
active: SR leukemia 5.99%
inactive: RPMI-8226 leukemia 55.2% | OVCAR-8 ovarian 61.2% | OVCAR-4 ovarian 74.6% | SK-OV-3 ovarian 75.7% | IGROV1 ovarian 51.8% | OVCAR-3 ovarian 77.4% | HS 578T breast 53.5% | NCI/ADR-RES ovarian 61.9%

O=C(O)c1cccc2c1-c1ccc(Cl)cc1C2
inactive: SR leukemia 88.2% | RPMI-8226 leukemia 102% | OVCAR-8 ovarian 107% | OVCAR-5 ovarian 115% | IGROV1 ovarian 114% | OVCAR-3 ovarian 118% | HS 578T breast 103%

From PubChem BioAssay (NCI)
